Molecules are shown by their SMILES. Records with an inconclusive call do not appear. The source made the active and inactive calls. The call rests on the fitted dose curve; in most records, active means well fitted curve in the direction sought with a large enough effect; inconclusive means small, poorly fitted or top-dose-only effect, or another doubt; inactive means no such curve, though single readings can be large or run the other way.

Sequence of Calcium and integrin-binding protein 1 (Homo sapiens) (Q99828 whole entry, looked up): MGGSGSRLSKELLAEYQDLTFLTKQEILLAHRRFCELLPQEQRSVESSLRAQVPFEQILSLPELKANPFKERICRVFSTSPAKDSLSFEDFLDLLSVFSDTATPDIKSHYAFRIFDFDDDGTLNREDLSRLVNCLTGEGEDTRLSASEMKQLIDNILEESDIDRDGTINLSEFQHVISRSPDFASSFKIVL

This test addresses Calcium and integrin-binding protein 1 (Homo sapiens) (UniProt Q99828). As to the kind of experiment: Validation qHTS for Identification of Calcium Integrin Binding protein 1 (CIB1) Competitor (AID 1508618). As to conditions: CIB1-GST / FITC-alphaIIb peptide fluorescence polarization; series mostly up to 114 µM. The source says:
Assay Provider: Ulhas P. Naik, PhD
Sidney Kimmel Medical College
Thomas Jefferson University, Philadelphia, PA
Primary function of platelets is to maintain hemostasis. At the site of vascular injury, platelets adhere to adhesive proteins such as collagen and von Willebrand factor. Adherent platelets are activated and generate soluble platelet agonists such as thrombin, ADP and thromboxane A2. Following exposure of circulating platelets to these agonists, results in platelet shape change, granule secretion and activation of platelet integrin alphaIIb-beta3. Ligand binding to activated integrin alphaIIb-beta3 triggers outside-in signaling, leading to platelet aggregation, stabilization of platelet plug, and clot retraction. Upon atherosclerotic plaque rupture also causes platelet plug formation, which underlies a number of cardiovascular diseases such as myocardial infraction and stroke. A number of anti-platelet drugs such as aspirin, clopidogrel, prasugrel, vorapaxar, and eptifibatide are currently available to prevent the thrombotic complications. However, these anti-platelet agents have several limitations including inherent variability in individual responses, developing resistance, and serious bleeding side effects. For these reasons they are not suitable for long-term protection. Based on the experiences with current anti-platelet drugs, it appears that the most useful therapeutic approach is to intersect the secondary responses such as integrin outside-in signaling or recruitment of platelets by TxA2 and secreted ADP. Compounds, which can largely preserve the primary hemostatic function of platelets but inhibit secondary response will be most desired therapeutic agents for treatment of cardiovascular disease.
CIB1 is a calcium integrin binding protein, which specifically interact with the alphaIIb subunit of integrin alphaIIb-beta3. Binding of CIB1 to alphaIIb regulates the outside-in signaling in platelets, which is needed for thrombus stabilization and thrombus growth. […] Therefore, we propose that discovery of a small molecule that can prevent the association of CIB1 and alphaIIb-beta3 will be a potential anti-platelet agent that can block the thrombus formation without undue effect on hemostasis.
To develop fluorescence polarization (FP) assay using fluorescently labeled alphaIIb peptide and CIB1 protein. Using FP assay characterize the binding affinity, competitive inhibition, and acceptable Z factor (0.5 to1) in order to perform the HTS to identify small molecule compound that can prevent CIB1 binding to platelet integrin alphaIIbbeta3. This assay is screened against the NCATS LOPAC library to validate the amenability of the assay to qHTS.
[1] Naik MU, Nigam A, Manrai P, et al. CIB1 deficiency results in impaired thrombosis: the potential role of CIB1 in outside-in signaling through integrin alpha IIb beta 3. J Thromb Haemost. 2009;7(11):1906-1914. doi:10.1111/j.1538-7836.2009.03581.
SEQUENCE No. (1, 2, 3, etc.); […] (e.g., Cells, Incubation, Reagent, etc.); VALUE and DESCRIPTION.
1; Reagent; 3 uL; Protein or buffer (4/3x)
2; Compound; 46 nL; Control inhibitor / compound library
3; Time; 15 min; Room temperature incubation
4; Reagent; 1 uL; Fluorescent labeled peptide (4x)
5; Time; 1000 rpm; Centrifuge
6; Time; 15 min; Room temperature incubation
7; Detection; Ex 480/ Em 540; ViewLux Fluorescence Read
NOTES (numbers refer to sequence above)
1; Protein Mixture: C1B1-GST (final concentrations of 1 uM). Buffer composition: 5 mM HEPES pH 7.4, 125 mM NaCl, 5 mM CaCl2, 0.01% Tween20.
2; Control Inhibitor: unlabeled peptide (final concentration range 17.4 nM to 572 uM). Compound Library final concentration range 18.3 nM to 114 uM.
3; Room temperature incubation.
4; Fluorescent Labeled Peptide: FITC-aIIb (final concentration of 100 nM). Sequence of alphaIIb peptide: Acetyl-[…]-FITC (purity is 95.83%).
6; Room temperature incubation.
[…]
Background: qHTS replaces the single test concentration by a dilution series.
Turning to `C[C@]12C[C@H](O)[C@H]3[C@@H](CCC4=CC(=O)CC[C@@]43C)[C@@H]1CC[C@@H]2C(=O)CO`, the result was inactive.
To `NC1[C@H]2CN(c3nc4c(cc3F)c(=O)c(C(=O)O)cn4-c3ccc(F)cc3F)C[C@@H]12` (stereo not given in full) belongs “inactive”.
To `CN1CCN(C2Cc3ccccc3Sc3ccc(Cl)cc32)CC1` (stereo not given) belongs “inactive”.
Under `CC(C)C(=O)c1c(C(C)C)nn2ccccc12` stands “inactive”.
In the case of `C[C@H](NC(CCc1ccccc1)C(=O)O)C(=O)N1CCC[C@H]1C(=O)O` (stereo not given in full), the outcome was inactive.
Turning to `CC(CN(C)C)CN1c2ccccc2CCc2ccccc21` (stereo not given), the outcome was inactive.
To `Cc1c(O)cccc1C(=O)N[C@@H](CSc1ccccc1)[C@H](O)CN1C[C@H]2CCCC[C@H]2C[C@H]1C(=O)NC(C)(C)C` belongs “inactive”; to `CC(=O)c1ccc2c(c1)N(CCCN(C)C)c1ccccc1S2`, “inactive”.
Under `CCN(CC)CCNC(=O)c1c(C)[nH]c(/C=C2\C(=O)Nc3ccc(F)cc32)c1C` stands “inactive”; under `CN(C)CCC=C1c2ccccc2CCc2ccccc21`, “inactive”; under `CN1CCC[C@@H]1Cc1c[nH]c2ccc(CCS(=O)(=O)c3ccccc3)cc12`, “inactive”.
Under `CCCn1cnc2c1c(=O)n(CCCCC(C)=O)c(=O)n2C` stands “inactive”; under `C[C@]12CC[C@@H]3c4ccc(O)cc4CC[C@H]3[C@@H]1CCC2=O`, “inactive”; under `CCCCN(CCCC)CC(O)c1cc(Cl)cc2c1-c1ccc(Cl)cc1/C2=C/c1ccc(Cl)cc1` (stereo not given), “inactive”.
Turning to `CC(C)(C)c1onc(OCP(=O)(O)O)c1CC(N)C(=O)O` (stereo not given), the result was inactive.
Under `CNCC(O)c1ccc(O)c(O)c1` (stereo not given) stands “inactive”; under `CC(C)(C)[C@]1(O)CCN2C[C@H]3c4ccccc4CCc4cccc(c43)[C@@H]2C1`, “inactive”; under `C[C@](N)(Cc1ccc(O)cc1)C(=O)O`, “inactive”.
For `Cc1cc(N)c2ccccc2[n+]1CCCCCCCCCC[n+]1c(C)cc(N)c2ccccc21`, the result was inactive.
Under `CC(CN1c2ccccc2Sc2ccccc21)N(C)C` (stereo not given) stands “inactive”.
`Nc1ncnc2c1ncn2[C@@H]1O[C@H](CO)[C@@H](O)[C@H]1O`: the outcome was inactive.
To `Nc1cc(=O)[nH]c(N)n1` belongs “inactive”; to `CCN(CC)CCOC(=O)C1(C2CCCCC2)CCCCC1`, “inactive”.
Regarding `CC1=C(/C=C/C(C)=C/C=C/C(C)=C/C(=O)O)C(C)(C)CCC1`, the outcome was inactive.
To `CCN(CC)CCNC(=O)c1cc(Cl)c(N)cc1OC` belongs “inactive”; to `COCCOC(=O)C1=C(C)NC(C)=C(C(=O)OC/C=C/c2ccccc2)C1c1cccc([N+](=O)[O-])c1` (stereo not given), “inactive”; to `O=C1NC(=O)[C@@]2(CCOc3ccc(F)cc32)N1`, “inactive”.
Take `CCN(CC)C(C)CN1c2ccccc2Sc2ccccc21` (stereo not given): the outcome was inactive.
To `CC[C@H]1CN2CCc3cc(OC)c(OC)cc3[C@@H]2C[C@@H]1C[C@H]1NCCc2cc(OC)c(OC)cc21` belongs “inactive”.
To `CNC(=O)Oc1ccc2c(c1)[C@]1(C)CCN(C)[C@@H]1N2C` belongs “inactive”.
For `CC1=C(CC(=O)O)c2cc(F)ccc2/C1=C\c1ccc(S(C)(=O)=O)cc1`, the outcome was inactive.
To `CN(C)CCCN1c2ccccc2Sc2ccc(Cl)cc21` belongs “inactive”; to `CC(=O)OCC(=O)[C@@]1(O)CC[C@H]2[C@@H]3CCC4=CC(=O)CC[C@]4(C)[C@H]3C(=O)C[C@@]21C`, “inactive”.
To `OCc1cc(C(O)CNCCCCCCOCCCCc2ccccc2)ccc1O` (stereo not given) belongs “inactive”.
With `N=c1c[n+](N2CCOCC2)[n-]o1`, the result was inactive.
Under `CC(C)NC[C@H](O)c1ccc(O)c(O)c1` stands “inactive”; under `O=C1N=C(O)CN1/N=C/c1ccc(-c2ccc([N+](=O)[O-])cc2)o1`, “inactive”; under `CN(C)CCOC(C)(c1ccccc1)c1ccccn1` (stereo not given), “inactive”.
Under `CSc1ccc2c(c1)N(CCC1CCCCN1C)c1ccccc1S2` (stereo not given) stands “inactive”; under `NC(=O)c1ncn([C@@H]2O[C@H](CO)[C@@H](O)[C@H]2O)n1`, “inactive”.
